# Assay results taken from PubChem BioAssay (Tox21).
# Values joined by “and” are separate entries in the source; they are usually repeats but may differ in a detail not shown here. Identical values can stand only once. Results filed as inconclusive are left out. Entries that show only a call come without a potency. Some compounds were tested as several samples or in several runs, with calls that do not always agree. Active and inactive are the calls of the source. The call rests on the fitted dose curve.
# Molecular target: 5-hydroxytryptamine receptor 2A (Homo sapiens) (UniProt P28223)
# Assay: 5-hydroxytryptamine receptor 2A (HTR2A) small molecule agonists, cell-based qHTS assay (AID 1963587); further: nearly all actives have a fitted effect of over 30% in size
# Conditions: HTR2A-CHO cells, calcium flux fluorescence, agonist mode; series mostly up to 76.8 µM; activation: at the top concentration
# From the text: National Center for Advancing Translational Sciences [NCATS]
# Division of Preclinical Innovation [DPI]
# U.S. Environmental Protection Agency [EPA]
# National Institutes of Environmental Health Sciences [NIEHS]
# National Toxicology Program [NTP]
# U.S. Food and Drug Administration [FDA]
# The HTR2A receptor is a subtype of the 5-HT2 receptor that belongs to the serotonin receptor family and is a G protein-coupled receptor (GPCR). The HTR2A-CHO cell line stably expressing human 5-hydroxytryptamine receptor 2A (HTR2A) can be used for screening agonists of interactions between 5-HT2 and its ligands. The HTR2A-CHO calcium flux assay is a homogeneous fluorescence-based assay for detecting the intracellular calcium level using FDSS kinetic plate reader system.
# HTR2A-CHO cells were dispensed at 2000 cells/3uL/well in 1536-well black-clear bottom plates using a Multidrop Dispenser. After the assay plates were incubated at a 37 C/5% CO2 incubator for 18 h, 3 uL of Dye Loading Buffer was transferred to the assay plate by a Flying Reagent Dispenser. The assay plates were incubated at 37 C for 1h. For agonist mode, 23 nL of compounds dissolved in DMSO, positive controls or DMSO only was transferred to the assay plate by a pin tool. The fluorescence intensity in the plates was measured using FDSS 7000EX kinetic plate reader for 2 min at 1 sec intervals.
# Potency means the concentration at half of the fitted maximal effect.
# Sequence of 5-hydroxytryptamine receptor 2A (Homo sapiens) (P28223 whole entry, looked up): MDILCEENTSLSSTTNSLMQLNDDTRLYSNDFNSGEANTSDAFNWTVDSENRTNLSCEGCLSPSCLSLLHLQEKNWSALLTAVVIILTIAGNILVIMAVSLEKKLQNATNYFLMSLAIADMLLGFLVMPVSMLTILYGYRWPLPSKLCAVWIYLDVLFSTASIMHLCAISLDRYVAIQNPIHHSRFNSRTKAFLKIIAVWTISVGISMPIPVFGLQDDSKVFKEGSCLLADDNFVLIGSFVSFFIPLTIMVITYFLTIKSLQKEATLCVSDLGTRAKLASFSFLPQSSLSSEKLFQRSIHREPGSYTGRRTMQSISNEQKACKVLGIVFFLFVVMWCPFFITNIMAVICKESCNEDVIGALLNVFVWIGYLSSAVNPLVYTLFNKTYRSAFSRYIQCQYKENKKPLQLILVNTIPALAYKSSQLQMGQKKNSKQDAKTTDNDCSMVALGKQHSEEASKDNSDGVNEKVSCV
SMILES,activation,Potency
O=S(=O)(c1ccccc1)c1ccccc1,-0.0701% (inactive),
Brc1ccc(Oc2ccccc2)cc1,,inactive
c1ccc2c(c1)Oc1ccccc1O2,,inactive
NC(=O)CF,0.564% (inactive),
C=CC(C)=O,2.21% (inactive),
Clc1ccc(Cl)c(Cl)c1,,inactive
Clc1ccccc1-c1nnc(-c2ccccc2Cl)nn1,,inactive
Clc1ccc(C(c2ccccc2Cl)C(Cl)(Cl)Cl)cc1 (stereo not given),,inactive
Cc1ccc2ccccc2c1,-0.627% (inactive),
COCC(=O)N(c1c(C)cccc1C)N1CCOC1=O,-0.551% (inactive),
C=CCc1ccc(OC)cc1,,inactive
Cc1ccc(-c2nc3ccc(C)cn3c2CC(=O)N(C)C)cc1,-0.56% [at 35.6 µM] (inactive),
CCCN(CCOc1c(Cl)cc(Cl)cc1Cl)C(=O)n1ccnc1,,inactive
Nc1ncn[nH]1,,inactive
O=NN1CCCC1,,inactive
CC(C)c1ccc(CO)cc1,,inactive
Cc1ccccc1N,,inactive
CCN(CC)CCO,,inactive
CC(Br)C(=O)O (stereo not given),,inactive
CCc1cnc(C2=NC(C)(C(C)C)C(=O)N2)c(C(=O)O)c1 (stereo not given),,inactive

SMILES,activation,Potency
CC(Cl)Cl,0.799% (inactive),
CN(C)c1nc(=O)n(C2CCCCC2)c(=O)n1C,1.28% (inactive),
CN(C)[C@@H]1C(=O)C(C(N)=O)=C(O)[C@@]2(O)C(=O)C3=C(O)c4c(O)cccc4[C@@](C)(O)[C@H]3C[C@@H]12,,inactive
CCN,-0.131% (inactive),
CCCCCCCCCCCCCCCC[N+](C)(C)C,,18.8 µM (active) and 38.9 µM (active)
Oc1ccc(Cl)cc1,,inactive
Brc1ccc(Oc2cc(Br)c(Br)cc2Br)c(Br)c1,,inactive
CCOP(=O)(O)OCC (tested in a mixture with another compound),,inactive and 19.3 µM (active)
OCC(O)CCl (stereo not given),,inactive
COC(=O)c1sccc1S(=O)(=O)NC(=O)Nc1nc(C)nc(OC)n1,,inactive
C#CCO,-0.0615% (inactive),
Cc1ccc(N)cc1N,,inactive
CCCBr,-1.58% (inactive),
Clc1ccc(C(c2ccc(Cl)cc2)C(Cl)Cl)cc1,,inactive
Cc1ccc2c(C)cccc2c1,-0.46% (inactive),
S=C1NCCN1,,inactive
COc1cccc(C=O)c1,-0.451% (inactive),
COc1cc(OC)nc(NC(=O)NS(=O)(=O)c2ncccc2C(=O)N(C)C)n1,-0.504% (inactive),
ClCCN1CCOCC1,-1.38% (inactive),
CC12CC1(C)C(=O)N(c1cc(Cl)cc(Cl)c1)C2=O (stereo not given),,inactive
